Test [1] is described as follows: rapamycin-like changes in RPL19A-GFP expression – cell-based, S. cerevisiae, multiplex flow cytometry, primary screen (AID 1862; in the data active means percent of DMSO control GFP below about 86%;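 further: lower values mimic rapamycin by blocking the RPL19A rise seen in DMSO cells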). The settings on record: S. cerevisiae RPL19A-GFP strain, flow cytometry fluorescence, 3 h; at 10 µM; stronger effect = lower value.
Test [2] is described as follows: TOR pathway GLN3 branch reporter MEP2-GFP changes – S. cerevisiae, multiplex flow cytometry, primary screen (AID 1867;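 active means GFP response, as percent of the DMSO control, above the screen-wide mean plus 3 SD, about 139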;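 further: median GFP channel fluorescence of barcode-gated MEP2-GFP cells measured by flow cytometry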). The settings on record: S. cerevisiae MEP2-GFP strain, 3 h, at 10 µM, stronger effect = higher value, 100% means same as DMSO wells. Background: In flow cytometry, cells or beads pass a laser one at a time.
Test [3] can be described thus: TOR pathway RTG branch CIT2 reporter changes – S. cerevisiae, GFP fusion, multiplex flow cytometry, primary screen (AID 1870;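 active means percent response above a set limit, the screen-wide mean plus 3 SD, cut at about 130% in these data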;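 further: barcoded CIT2-GFP strain pooled with four other GFP strains with rapamycin as positive control; median GFP fluorescence per well over plate mean of DMSO wells so 100% = DMSO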). Particulars: S. cerevisiae CIT2-GFP expression, 3 h, at 10 µM, stronger effect = higher value.
Test [4] is described as follows: TOR pathway LAP4-GFP level changes – S. cerevisiae, multiplex flow cytometry, primary screen (AID 1873). The settings on record: S. cerevisiae LAP4-GFP expression, 3 h, at 10 µM, stronger effect = higher value.
The nature of test [5]: yeast AGP1-GFP level changes, GLN3 branch – cell-based, multiplex flow cytometry, S. cerevisiae, primary screen (AID 1887;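 active means GFP signal above the screen-wide mean plus 3 SD, that is over about 124.5% of the solvent control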;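 further: AGP1-GFP fusion strain of S. cerevisiae within a five-strain barcoded multiplex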). The settings on record: 3 h, at 10 µM, stronger effect = higher value.
A short description of test [6]: reduced mouse 2C T cell binding to pMHC/ICAM-1 vesicles – MLPCN validation set, flow cytometry, LFA-1/ICAM-1 modulator project, pilot screen (AID 2523;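 active means response below a set limit, under 55% cells CD8-positive and vesicle-bound, and CD8 cells' 90th-percentile brightness under 279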;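 on vesicle binding response: mean PE anti-B7-1 fluorescence of CD8+ cells relative to row control; 100% = QL9-loaded vesicles with DMSO vehicle in the same plate row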). Particulars: 2C mouse CD8+ T cells, at 7 µM, stronger effect = lower value; double positive events: measured here: CD8+/vesicle+ event percentage.
Test [7] deals with Integrin beta-1 (Homo sapiens) + Integrin alpha-4 (Homo sapiens) (UniProt P13612+P05556). As to the kind of experiment: alpha4beta1 integrin LIBS antibody binding reduction – U937 cells, HUTS-21 mAb, flow cytometry, validation set, VLA-4 allosteric modulator project, pilot screen (AID 2674;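 active means inhibition above 50%, about 3 SD of the validation set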;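 further: antibody binding induced by the VLA-4 ligand LDV present at three times its Kd; 0% = LDV ligand with antibody and no compound and 100% = antibody without LDV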). The settings on record: HUTS-21 LIBS mAb binding, at 6.7 µM, stronger effect = higher value, binding induced by LDV ligand.

Test [8] in a line: calorie-restriction mimetic ROS inhibitors, yeast – validation compound set, pilot screen (AID 2706;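 active means superoxide response below 65% of plate, a cut near 3 SD across the whole screen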;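 further: yeast exposed to compound for one week at 30 degrees C before staining; 100% = mean of all compound wells on the same plate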). The settings on record: S. cerevisiae aging, superoxide DHE fluorescence; at 10 µM; stronger effect = lower value.
Test [9] deals with Beta-adrenergic receptor kinase 1 (Homo sapiens) (UniProt P25098). As to the kind of experiment: GRK2 binders displacing RNA aptamer, biochemical, validation, human GRK2, bead flow cytometry (AID 488806;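 active means aptamer binding inhibition above 30%, about 3 SD of noise from non-fluorescent compounds; inactive means inhibition at or below 30%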). Particulars: bead-bound GRK2, FAM-aptamer displacement, at 10 µM, stronger effect = higher value.
The target of test [10] is Beta-2 adrenergic receptor (Homo sapiens) (UniProt P07550). Nature of the test: agonist-induced loss of surface beta2AR – cell-based, FAP fluorogen, flow cytometry, validation set, pilot screen (AID 504459;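 active means percent response above 42, roughly 3 SD of non-fluorescent test compounds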;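 further: agonist-driven loss of surface beta2AR via internalization measured by FAP dye flow cytometry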). The settings on record: Am2.2-beta2AR cells, at 10 µM, stronger effect = higher value.
Test [11] has as its target AP-2 complex subunit beta (Homo sapiens) (UniProt P63010). Nature of the test: beta-arrestin/AP2 interaction blockers – biochemical, validation set, GST-AP2 beads, flow cytometry, pilot screen (AID 504541;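 active means inhibition above 54%, about 3 SD of non-fluorescent compounds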;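 further: AP2 carries R879A mutation and is captured from E. coli lysate; bead-bound FITC arrestin peptide fluorescence measuring arrestin peptide binding to AP2; 0% = DMSO wells and 100% = excess unlabeled arrestin peptide control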). Particulars: FITC arrestin peptide, at 10 µM, stronger effect = higher value, AP2 beta2 appendage fragment, R879A mutant.
Test [12] can be described thus: cytosolic pH regulators acting via V-ATPase – S. cerevisiae, pHLuorin, HTS validation (AID 504600; in the data active means response above about 15%;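 further: plate controls were DMSO for no effect and reference compound for full effect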). The settings on record: V-ATPase proton transport, at 10 µM, stronger effect = higher value.
Test [13] concerns anti-desmoglein-3 scFv antibody binding to human DSG3. Nature of the test: blockers of pathogenic pemphigus antibody–desmoglein-3 binding – biochemical, validation compound set, bead-based, flow cytometry, pilot screen (AID 588368;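 active means binding below the plate cutoff, the plate median minus 3 SD, with a reading above zero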;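 further: signal is the median channel fluorescence of bead-bound GFP antibody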). The settings on record: Protein G beads, DSG3-Fc, scFv-GFP binding, at 10 µM, stronger effect = lower value.
The nature of test [14]: Nile Red efflux blockade in pump-expressing yeast – validation compound set, multiplex, phenotypic, pilot screen (AID 588506;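 active means efflux inhibition above 0.42, the validation set average plus 4 SD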;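 further: Nile Red retained in cells so higher fluorescence means more efflux inhibition; 0 = negative control wells and 1 = enniatin B 25 µM full block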). Particulars: S. cerevisiae pump-expressing triplex, Nile Red efflux flow cytometry; at 10 µM; stronger effect = higher value; the pumps come from Candida albicans.
The target in test [15] is ATP-binding cassette sub-family B member 6 (Homo sapiens) (UniProt Q9NP58). Nature of the test: blockers of ABCB6-driven porphyrin uptake – K562-ABCB6 cells, flow cytometry, validation set, pilot screen (AID 588550;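 active means inhibition above the screen-wide mean plus 3 SD, about 51%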;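 further: 0% = DMSO wells and 100% = benzethonium chloride 70 µM positive control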). Particulars: K562-ABCB6 porphyrin accumulation, 1 h, at 10 µM, stronger effect = higher value.
The nature of test [16]: AML differentiation inducers, ER-HoxA9 marrow cells – cell-based, GFP/MAC1 double positive, flow cytometry, validation set, primary screen (AID 588685;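 active means differentiation response of at least 50%, scaled between solvent and reference control, from cells with both markers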;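 further: compound exposure lasts four days before antibody staining and flow analysis; 0% = DMSO wells and 100% = 5 µM fulvestrant positive control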). Particulars: stronger effect = higher value, normalized: vehicle 0, fulvestrant 100.

The values that follow come from PubChem BioAssay.

The structures appear in SMILES notation. Results filed as inconclusive are left out. Activity calls are given as the source filed them.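 How the source made its calls, unless noted: active means GFP signal, as percent of the solvent control, above the screen mean plus 3 SD, about 149; inconclusive means no reading because the compound's own fluorescence upset strain identification; inactive means the rest.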

Integrin beta-1 (Homo sapiens) + Integrin alpha-4 (Homo sapiens), sequence (P05556 whole entry, looked up): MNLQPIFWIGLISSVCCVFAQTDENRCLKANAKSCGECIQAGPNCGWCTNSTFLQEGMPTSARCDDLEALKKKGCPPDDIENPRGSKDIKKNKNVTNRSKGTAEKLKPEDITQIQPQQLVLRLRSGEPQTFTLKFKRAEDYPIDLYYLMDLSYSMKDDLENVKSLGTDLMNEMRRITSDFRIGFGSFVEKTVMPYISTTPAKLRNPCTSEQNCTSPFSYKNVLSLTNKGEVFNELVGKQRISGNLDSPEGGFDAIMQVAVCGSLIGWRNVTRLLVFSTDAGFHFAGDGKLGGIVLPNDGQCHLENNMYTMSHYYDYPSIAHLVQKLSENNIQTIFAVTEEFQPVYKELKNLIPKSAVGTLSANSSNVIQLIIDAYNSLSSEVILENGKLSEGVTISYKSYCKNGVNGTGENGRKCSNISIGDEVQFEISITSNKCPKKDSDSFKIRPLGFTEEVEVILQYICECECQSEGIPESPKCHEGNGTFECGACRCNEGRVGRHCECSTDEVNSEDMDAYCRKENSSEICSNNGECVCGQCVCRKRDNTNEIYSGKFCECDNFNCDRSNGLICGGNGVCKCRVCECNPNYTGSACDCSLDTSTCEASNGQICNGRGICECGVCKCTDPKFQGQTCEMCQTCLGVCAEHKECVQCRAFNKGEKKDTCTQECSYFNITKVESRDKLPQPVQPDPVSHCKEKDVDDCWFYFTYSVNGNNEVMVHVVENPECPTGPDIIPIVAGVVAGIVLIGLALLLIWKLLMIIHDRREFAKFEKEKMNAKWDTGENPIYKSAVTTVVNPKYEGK
Integrin beta-1 (Homo sapiens) + Integrin alpha-4 (Homo sapiens), sequence (P13612 whole entry, looked up): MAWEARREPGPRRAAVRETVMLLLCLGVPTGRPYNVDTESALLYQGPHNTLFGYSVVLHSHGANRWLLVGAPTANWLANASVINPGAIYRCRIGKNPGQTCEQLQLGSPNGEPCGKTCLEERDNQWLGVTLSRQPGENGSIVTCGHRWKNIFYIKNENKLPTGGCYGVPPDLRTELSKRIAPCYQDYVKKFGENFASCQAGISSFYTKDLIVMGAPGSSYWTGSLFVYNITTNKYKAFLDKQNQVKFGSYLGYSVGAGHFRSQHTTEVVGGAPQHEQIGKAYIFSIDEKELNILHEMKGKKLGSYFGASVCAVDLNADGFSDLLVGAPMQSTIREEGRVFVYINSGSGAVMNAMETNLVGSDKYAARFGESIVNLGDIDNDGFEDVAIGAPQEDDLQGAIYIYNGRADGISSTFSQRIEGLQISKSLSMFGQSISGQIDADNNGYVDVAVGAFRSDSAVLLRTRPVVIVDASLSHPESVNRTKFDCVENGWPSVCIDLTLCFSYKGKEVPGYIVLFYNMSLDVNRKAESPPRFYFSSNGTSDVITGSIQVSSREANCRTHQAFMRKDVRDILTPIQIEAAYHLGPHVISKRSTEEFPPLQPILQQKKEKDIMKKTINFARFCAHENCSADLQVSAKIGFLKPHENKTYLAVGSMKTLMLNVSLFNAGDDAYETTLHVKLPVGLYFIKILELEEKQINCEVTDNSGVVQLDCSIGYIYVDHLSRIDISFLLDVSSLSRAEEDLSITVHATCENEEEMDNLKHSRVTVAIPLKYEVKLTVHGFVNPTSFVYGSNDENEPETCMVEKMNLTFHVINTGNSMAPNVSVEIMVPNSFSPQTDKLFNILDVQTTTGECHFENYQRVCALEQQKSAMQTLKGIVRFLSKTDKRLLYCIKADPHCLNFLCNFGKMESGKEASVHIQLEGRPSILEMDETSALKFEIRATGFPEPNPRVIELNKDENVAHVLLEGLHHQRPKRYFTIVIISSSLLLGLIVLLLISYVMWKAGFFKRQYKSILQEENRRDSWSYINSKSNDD
Beta-adrenergic receptor kinase 1 (Homo sapiens), sequence (P25098 whole entry, looked up): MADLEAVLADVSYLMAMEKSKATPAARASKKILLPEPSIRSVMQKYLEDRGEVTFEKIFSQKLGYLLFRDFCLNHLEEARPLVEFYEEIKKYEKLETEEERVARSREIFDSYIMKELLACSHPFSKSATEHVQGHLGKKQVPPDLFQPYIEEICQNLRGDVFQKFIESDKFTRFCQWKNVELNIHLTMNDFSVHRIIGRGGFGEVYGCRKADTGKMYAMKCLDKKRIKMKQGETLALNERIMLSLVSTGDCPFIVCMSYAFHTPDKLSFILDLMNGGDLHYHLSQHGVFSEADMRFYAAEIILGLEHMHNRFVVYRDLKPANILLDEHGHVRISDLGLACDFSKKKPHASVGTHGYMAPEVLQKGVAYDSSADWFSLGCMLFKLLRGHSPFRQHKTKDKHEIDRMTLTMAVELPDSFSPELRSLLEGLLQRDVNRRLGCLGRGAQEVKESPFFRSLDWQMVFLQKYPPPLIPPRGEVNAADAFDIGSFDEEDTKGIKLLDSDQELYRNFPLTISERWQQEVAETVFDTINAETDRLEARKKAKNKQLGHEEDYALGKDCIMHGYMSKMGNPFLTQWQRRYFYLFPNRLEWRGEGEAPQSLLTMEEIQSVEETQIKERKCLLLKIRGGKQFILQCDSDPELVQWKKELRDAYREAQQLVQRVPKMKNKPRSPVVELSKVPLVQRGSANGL
Beta-2 adrenergic receptor (Homo sapiens), sequence (P07550 whole entry, looked up): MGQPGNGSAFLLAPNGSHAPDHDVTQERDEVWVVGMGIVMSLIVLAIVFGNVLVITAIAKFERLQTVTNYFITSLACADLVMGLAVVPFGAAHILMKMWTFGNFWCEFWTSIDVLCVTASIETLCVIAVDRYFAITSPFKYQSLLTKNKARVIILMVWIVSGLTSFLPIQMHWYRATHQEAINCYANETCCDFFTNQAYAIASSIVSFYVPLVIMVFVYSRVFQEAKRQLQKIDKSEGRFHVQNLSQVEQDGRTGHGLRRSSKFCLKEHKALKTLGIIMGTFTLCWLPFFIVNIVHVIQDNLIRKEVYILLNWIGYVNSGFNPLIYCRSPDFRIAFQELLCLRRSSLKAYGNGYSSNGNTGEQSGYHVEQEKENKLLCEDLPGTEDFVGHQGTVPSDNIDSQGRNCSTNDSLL
AP-2 complex subunit beta (Homo sapiens), sequence (P63010 whole entry, looked up, the tested form may be a part, one chain of several): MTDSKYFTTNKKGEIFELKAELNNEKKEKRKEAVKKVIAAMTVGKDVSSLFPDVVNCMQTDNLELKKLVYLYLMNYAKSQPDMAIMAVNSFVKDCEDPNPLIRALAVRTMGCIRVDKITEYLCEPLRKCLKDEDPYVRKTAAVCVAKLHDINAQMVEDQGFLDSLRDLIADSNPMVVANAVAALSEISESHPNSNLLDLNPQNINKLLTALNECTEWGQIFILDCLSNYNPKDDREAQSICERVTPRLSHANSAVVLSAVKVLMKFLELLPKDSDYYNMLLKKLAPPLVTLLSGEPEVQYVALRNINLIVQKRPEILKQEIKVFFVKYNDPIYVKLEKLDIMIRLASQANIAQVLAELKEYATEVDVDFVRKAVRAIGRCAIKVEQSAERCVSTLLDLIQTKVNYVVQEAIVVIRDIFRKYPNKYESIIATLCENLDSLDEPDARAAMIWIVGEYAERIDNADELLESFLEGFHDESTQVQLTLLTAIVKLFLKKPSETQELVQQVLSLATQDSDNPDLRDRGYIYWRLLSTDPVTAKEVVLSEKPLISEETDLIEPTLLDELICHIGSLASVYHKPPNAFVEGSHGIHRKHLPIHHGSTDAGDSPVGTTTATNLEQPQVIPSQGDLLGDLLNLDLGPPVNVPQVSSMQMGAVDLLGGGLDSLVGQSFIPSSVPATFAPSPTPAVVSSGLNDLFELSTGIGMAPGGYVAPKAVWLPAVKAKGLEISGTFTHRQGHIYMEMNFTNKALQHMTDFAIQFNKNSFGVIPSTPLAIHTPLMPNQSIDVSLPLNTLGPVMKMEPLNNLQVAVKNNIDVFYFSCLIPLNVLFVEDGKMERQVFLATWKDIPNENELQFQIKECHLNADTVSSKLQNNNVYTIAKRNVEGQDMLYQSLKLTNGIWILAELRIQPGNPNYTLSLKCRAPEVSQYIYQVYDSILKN
ATP-binding cassette sub-family B member 6 (Homo sapiens), sequence (Q9NP58 whole entry, looked up): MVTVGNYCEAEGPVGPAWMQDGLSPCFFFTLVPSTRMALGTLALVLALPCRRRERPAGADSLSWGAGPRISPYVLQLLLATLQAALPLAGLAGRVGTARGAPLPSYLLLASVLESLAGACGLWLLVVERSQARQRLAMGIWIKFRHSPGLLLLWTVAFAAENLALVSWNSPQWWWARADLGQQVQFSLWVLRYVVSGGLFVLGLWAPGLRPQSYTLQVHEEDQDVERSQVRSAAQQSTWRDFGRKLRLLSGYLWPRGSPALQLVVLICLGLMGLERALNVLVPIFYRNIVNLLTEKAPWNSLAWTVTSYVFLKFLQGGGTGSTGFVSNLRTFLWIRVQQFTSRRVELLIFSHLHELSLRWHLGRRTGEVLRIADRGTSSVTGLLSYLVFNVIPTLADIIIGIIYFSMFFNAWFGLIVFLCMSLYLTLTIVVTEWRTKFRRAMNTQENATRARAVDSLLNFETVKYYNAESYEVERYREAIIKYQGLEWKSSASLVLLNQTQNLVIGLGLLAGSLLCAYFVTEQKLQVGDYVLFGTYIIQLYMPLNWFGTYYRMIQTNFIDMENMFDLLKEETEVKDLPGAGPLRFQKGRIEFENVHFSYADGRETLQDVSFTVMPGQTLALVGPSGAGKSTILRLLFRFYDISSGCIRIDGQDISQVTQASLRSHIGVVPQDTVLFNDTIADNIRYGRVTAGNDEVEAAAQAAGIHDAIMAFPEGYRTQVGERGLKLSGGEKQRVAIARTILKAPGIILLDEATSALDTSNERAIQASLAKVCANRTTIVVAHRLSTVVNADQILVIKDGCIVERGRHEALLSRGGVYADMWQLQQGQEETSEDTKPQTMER

As for `COc1cc(CNc2ccc(C)c(C)c2)cc(OC)c1OC`, the percent of DMSO control GFP in test [1] is 99% (inactive). For the same molecule, the GFP response vs DMSO in test [2] was 108% (inactive); in test [4], 113% (inactive). The percent response of DMSO control in test [3] is 107% (inactive). Besides, the GFP response, % of DMSO in [5] is 111% (inactive). The molecule also showed a double positive events in [6] of 60.3%. Also, the vesicle binding response in [6] was 256% (inactive). Besides, the inhibition in test [7] is 6.55% (inactive); in test [11] it was 16.2% (inactive); in test [15], -8% (inactive). Besides, the superoxide response (% of plate) in test [8] was 90.2% (inactive). The aptamer binding inhibition in test [9] was 0% (inactive). The response was -29.1% (inactive) in [10] and -0.73% (inactive) in test [12]. For the same molecule, in test [13], the binding (% of control) is 101% (inactive). Besides, in [14], the efflux inhibition (fraction of control) was 0 (inactive). In [16], the differentiation response was -16.8% (inactive).

Consider `CCOC(=O)C1(Cc2cccc(Cl)c2)CCCN(C2CCN(C(C)=O)CC2)C1` (centres undefined), for which, in [1], the percent of DMSO control GFP was 101% (inactive). Further, the GFP response vs DMSO in test [2] and in test [4] was 101% (inactive) in each case. Besides, the percent response of DMSO control in [3] was 102% (inactive). For the same molecule, the GFP response, % of DMSO in [5] was 100% (inactive). In test [6], the double positive events amounted to 60.5%. The vesicle binding response in [6] was 42.6% (inactive). Moreover, the inhibition is -7.72% (inactive) in test [7], 34.6% (inactive) in test [11] and 13% (inactive) in [15]. In addition, the superoxide response (% of plate) in test [8] was 106% (inactive). The aptamer binding inhibition in test [9] is -3% (inactive). For the same molecule, the response is -8.31% (inactive) in test [10] and -5.5% (inactive) in [12]. In addition, in test [13], the binding (% of control) was 177% (inactive). Besides, the efflux inhibition (fraction of control) in test [14] was -0.1 (inactive). Moreover, in test [16], the differentiation response was -0.73% (inactive).

Take `Cc1ncoc1C(=O)N1CCCC(C(=O)c2ccc(-c3ccccc3)c(F)c2)C1` (centres undefined): the percent of DMSO control GFP in [1] is 102% (inactive). The GFP response vs DMSO in test [2] is 121% (inactive); in test [4], 76.5% (inactive). In addition, the percent response of DMSO control in test [3] was 112% (inactive). For the same molecule, the GFP response, % of DMSO in test [5] is 94% (inactive). The molecule further returned a double positive events in test [6] of 49.9%. Further, the vesicle binding response in test [6] is 220% (inactive). Also, the inhibition was -3.24% (inactive) in test [7], 4.25% (inactive) in test [11] and 12% (inactive) in [15]. Moreover, the superoxide response (% of plate) in [8] was 110% (inactive). For the same molecule, in test [9], the aptamer binding inhibition was 8% (inactive). The response was -19.4% (inactive) in [10] and -6.69% (inactive) in test [12]. Besides, the binding (% of control) in test [13] was 101% (inactive). Also, in [14], the efflux inhibition (fraction of control) was 0.01 (inactive). For the same molecule, the differentiation response in test [16] was 0.82% (inactive).

As to `C#CCN1C(=O)C(O)(c2c(C)[nH]c3ccccc23)c2ccccc21` (centres undefined), the percent of DMSO control GFP in test [1] was 103% (inactive). In addition, the figures for the GFP response vs DMSO in test [2] and in test [4] were 106% (inactive) and 103% (inactive), respectively. Moreover, in test [3], the percent response of DMSO control is 96% (inactive). Moreover, the GFP response, % of DMSO in test [5] was 100% (inactive). Further, in test [6], the double positive events stood at 65%. In addition, the vesicle binding response in [6] is 220% (inactive). Moreover, the inhibition in test [7] is -0.31% (inactive); in test [11], 2.17% (inactive); in test [15], 3% (inactive). The superoxide response (% of plate) in test [8] is 96.9% (inactive). The aptamer binding inhibition in test [9] was 3% (inactive). Also, the response in test [10] is 1% (inactive); in test [12], -0.83% (inactive). In addition, the binding (% of control) in [13] was 100% (inactive). Also, the efflux inhibition (fraction of control) in test [14] was -0.44 (inactive). Moreover, the differentiation response in test [16] was 0% (inactive).

Turning to `COc1cc(OC)c2c(C)c(Cl)c(=O)oc2c1`, the percent of DMSO control GFP in test [1] is 102% (inactive). For the same molecule, the GFP response vs DMSO in test [2] was 104% (inactive); in test [4], 113% (inactive). For the same molecule, the percent response of DMSO control in [3] was 105% (inactive). For the same molecule, in test [5], the GFP response, % of DMSO was 99.1% (inactive). In addition, the double positive events in test [6] came out at 56.7%. In test [6], the vesicle binding response was 92.7% (inactive). Also, the inhibition in test [7] is 2.66% (inactive); in test [11], -8.58% (inactive); in test [15], -9% (inactive). In addition, in test [8], the superoxide response (% of plate) was 90.2% (inactive). In addition, the aptamer binding inhibition in test [9] is -3% (inactive). The response in test [10] is -6.2% (inactive); in test [12] it was 1.24% (inactive). In test [13], the binding (% of control) is 100% (inactive). In addition, in [14], the efflux inhibition (fraction of control) was -0.1 (inactive). In addition, the differentiation response in test [16] was 0.24% (inactive).

As to `O=C(NCCc1c[nH]c2ccccc12)OCCSS(=O)(=O)O`, the percent of DMSO control GFP in [1] is 101% (inactive). The GFP response vs DMSO in [2] is 101% (inactive); in [4], 102% (inactive). For the same molecule, the percent response of DMSO control in test [3] was 108% (inactive). Besides, the GFP response, % of DMSO in test [5] was 100% (inactive). Further, the double positive events in test [6] was 66.8%. Besides, in test [6], the vesicle binding response was 1060% (inactive). For the same molecule, the inhibition is -6.68% (inactive) in test [7], -1.88% (inactive) in test [11] and 7% (inactive) in test [15]. For the same molecule, the superoxide response (% of plate) in [8] is 106% (inactive). Besides, in test [9], the aptamer binding inhibition is 3% (inactive). The response in [10] was -2.85% (inactive); in [12], 3.36% (inactive). For the same molecule, the binding (% of control) in [13] was 99.7% (inactive). Moreover, in test [14], the efflux inhibition (fraction of control) is -0.07 (inactive). Moreover, the differentiation response in [16] is 2.2% (inactive).

With `CCN1CCN(C(=S)c2ccc(OC)cc2)CC1`, the percent of DMSO control GFP in [1] was 101% (inactive). Further, the GFP response vs DMSO is 99.6% (inactive) in [2] and 76% (inactive) in test [4]. The percent response of DMSO control in [3] was 109% (inactive). For the same molecule, in test [5], the GFP response, % of DMSO was 92.6% (inactive). Further, the double positive events in test [6] came out at 62.5%. In addition, the vesicle binding response in [6] is 183% (inactive). Moreover, the inhibition in [7] is -4.52% (inactive); in test [11], -10.4% (inactive); in test [15], 9% (inactive). Moreover, the superoxide response (% of plate) in [8] was 106% (inactive). Moreover, in test [9], the aptamer binding inhibition is 2% (inactive). Besides, the response in test [10] was 11.6% (inactive); in test [12] it was 19.2% (active). In test [13], the binding (% of control) is 101% (inactive). Besides, the efflux inhibition (fraction of control) in test [14] is -0.21 (inactive). Moreover, in test [16], the differentiation response was -20% (inactive).

As usually defined, the inhibition is the drop in the measured response relative to a control, in per cent.
